# From the supplement of paper PMC10849652
# Targets with a hit are over-represented here; the source holds about 7,900 in all. About 0.6% of all pairs of compound and target were hits. Values without a mark were called inactive.
# Experiments:
# Assay in all cases: log2 fold change, soluble protein after heating vs DMSO (PISA); higher = thermal stabilisation; K562 cells, 10 uM, 30 min; active = over 0.2 and 3.5 SD of the protein, either way, in both replicates (recomputed)
# [1] = compound: CS(=O)(=O)c1ccc(-c2cnc(N)c(C(=O)Nc3ccccc3)n2)cc1
# In short: (§1)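 K562 cells at 2×10^6 cells/mL were exposed to 10 μM compound for 30 min, then aliquots were heated for 3 min across 48°C-58°C, pooled, and extracted in PBS containing 0.5% NP-40 at 4°C. The supernatant after 21,000xg for 90 min was taken as soluble protein and measured by TMTpro 16plex LC-MS/MS with channel sums equalised. Thermal stability is reported relative to control samples, with values from duplicates. Fold changes are given on a log2 scale.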
# [2] = compound: C[C@@H](Oc1cc(-c2cnn(C3CCNCC3)c2)cnc1N)c1c(Cl)ccc(F)c1Cl [crizotinib]
# In short: as §1
# [3] = compound: C[C@@H]1COCCN1C2=NC(=NC(=C2)C3(CC3)S(=O)(=O)C)C4=C5C=CNC5=CC=C4
# In short: as §1
# [4] = compound: C[C@H](C1=CC=C(C=C1)C(=O)NC2=C3C=CNC3=NC=C2)N
# In short: as §1
# [5] = compound: C[C@H](Nc1ncnc2nc[nH]c12)c1cc2cccc(Cl)c2c(=O)n1-c1ccccc1 [duvelisib]
# In short: as §1
# [6] = compound: Cc1cc(Nc2cc(CN3CCOCC3)c3nc(C)c(Cc4ccc(Cl)cc4F)n3n2)n[nH]1 [gandotinib]
# In short: as §1
# [7] = compound: Cc1cc(Nc2cc(N3CCN(C)CC3)nc(Sc3ccc(NC(=O)C4CC4)cc3)n2)n[nH]1 [tozasertib]
# In short: as §1
# [8] = compound: Cc1cc(SCc2sc(-c3ccc(C(F)(F)F)cc3)nc2C)ccc1OCC(=O)O
# In short: as §1
# [9] = compound: Cc1ccc(-n2nc(C(C)(C)C)cc2NC(=O)Nc2ccc(OCCN3CCOCC3)c3ccccc23)cc1 [doramapimod]
# In short: as §1
# [10] = compound: Cc1ccc(C(=O)N(CCCN)[C@@H](c2nc3cc(Cl)ccc3c(=O)n2Cc2ccccc2)C(C)C)cc1 [ispinesib]
# In short: as §1
# [11] = compound: Cc1ccc(NC(=O)c2ccc(CN3CC[C@H](N(C)C)C3)c(C(F)(F)F)c2)cc1Nc1nccc(-c2cncnc2)n1 [bafetinib]
# In short: as §1
# [12] = compound: Cc1cccc(CC(=O)N2CCc3c2ccc(-c2cn(C)c4ncnc(N)c24)c3F)n1
# In short: as §1
# [13] = compound: Cc1cn(-c2cc(NC(=O)c3ccc(C)c(Nc4nccc(-c5cccnc5)n4)c3)cc(C(F)(F)F)c2)cn1 [nilotinib]
# In short: as §1
# [14] = compound: Cc1nc(Nc2n[nH]c3c2CN(C(=O)N[C@H](CN(C)C)c2ccccc2)C3(C)C)c2sccc2n1
# In short: as §1
# [15] = compound: Cc1nc(Nc2ncc(C(=O)Nc3c(C)cccc3Cl)s2)cc(N2CCN(CCO)CC2)n1 [dasatinib]
# In short: as §1
# [16] = compound: Cc1ncc(-c2ccnc(Nc3ccc(S(C)(=O)=O)cc3)n2)n1C(C)C
# In short: as §1
# [17] = compound: Cn1cc(-c2ccc3c(c2)CCN3C(=O)Cc2cccc(C(F)(F)F)c2)c2c(N)ncnc21
# In short: as §1
# [18] = compound: Cn1cc(-c2ccc3nnc(C(F)(F)c4ccc5ncccc5c4)n3n2)cn1
# In short: as §1
# [19] = compound: Cn1cncc1[C@@](N)(c1ccc(Cl)cc1)c1ccc2c(c1)c(-c1cccc(Cl)c1)cc(=O)n2C [tipifarnib]
# In short: as §1
# [20] = compound: FC(F)(F)c1ccc(/C=C/c2nc(COc3ccc(CCCCn4ccnn4)cc3)co2)cc1 [mubritinib]
# In short: as §1
# Chain of UniProt O43592 (O43592 whole entry, looked up): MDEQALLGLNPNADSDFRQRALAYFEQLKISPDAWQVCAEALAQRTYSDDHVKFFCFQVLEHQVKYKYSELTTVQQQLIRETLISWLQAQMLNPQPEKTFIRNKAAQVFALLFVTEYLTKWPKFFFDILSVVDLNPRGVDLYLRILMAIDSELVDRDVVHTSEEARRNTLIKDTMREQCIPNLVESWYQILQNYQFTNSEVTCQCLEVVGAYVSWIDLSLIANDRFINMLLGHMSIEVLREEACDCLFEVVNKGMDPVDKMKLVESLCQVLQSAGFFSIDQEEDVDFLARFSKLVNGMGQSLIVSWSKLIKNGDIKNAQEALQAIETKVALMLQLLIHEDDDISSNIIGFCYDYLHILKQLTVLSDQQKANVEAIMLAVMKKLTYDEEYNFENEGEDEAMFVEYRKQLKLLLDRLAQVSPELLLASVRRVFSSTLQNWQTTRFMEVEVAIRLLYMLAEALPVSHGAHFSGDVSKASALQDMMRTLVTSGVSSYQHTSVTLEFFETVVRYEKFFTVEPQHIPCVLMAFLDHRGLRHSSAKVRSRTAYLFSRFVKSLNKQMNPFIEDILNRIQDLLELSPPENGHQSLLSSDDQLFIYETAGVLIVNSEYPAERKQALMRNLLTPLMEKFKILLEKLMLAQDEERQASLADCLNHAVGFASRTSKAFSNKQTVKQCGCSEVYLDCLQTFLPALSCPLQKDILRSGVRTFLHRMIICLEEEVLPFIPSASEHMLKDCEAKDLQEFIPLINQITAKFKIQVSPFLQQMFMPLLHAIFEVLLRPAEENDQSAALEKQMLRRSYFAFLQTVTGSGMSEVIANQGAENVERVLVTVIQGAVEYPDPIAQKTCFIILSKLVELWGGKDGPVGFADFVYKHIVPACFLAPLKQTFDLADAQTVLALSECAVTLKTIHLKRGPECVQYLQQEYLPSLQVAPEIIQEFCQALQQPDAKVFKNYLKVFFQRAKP
# Chain of UniProt Q9UGM6 (Q9UGM6 whole entry, looked up): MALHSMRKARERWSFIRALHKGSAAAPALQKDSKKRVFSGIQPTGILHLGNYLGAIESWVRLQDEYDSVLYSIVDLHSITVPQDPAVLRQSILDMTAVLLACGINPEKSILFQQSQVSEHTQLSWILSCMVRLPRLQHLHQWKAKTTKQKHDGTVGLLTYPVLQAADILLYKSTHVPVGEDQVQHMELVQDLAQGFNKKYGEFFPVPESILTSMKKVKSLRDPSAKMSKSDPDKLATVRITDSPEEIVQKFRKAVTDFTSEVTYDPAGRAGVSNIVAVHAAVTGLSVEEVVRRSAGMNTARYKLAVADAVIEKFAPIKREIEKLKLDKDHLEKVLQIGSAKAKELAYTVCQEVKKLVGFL
# Chain of UniProt P49815 (P49815 whole entry, looked up): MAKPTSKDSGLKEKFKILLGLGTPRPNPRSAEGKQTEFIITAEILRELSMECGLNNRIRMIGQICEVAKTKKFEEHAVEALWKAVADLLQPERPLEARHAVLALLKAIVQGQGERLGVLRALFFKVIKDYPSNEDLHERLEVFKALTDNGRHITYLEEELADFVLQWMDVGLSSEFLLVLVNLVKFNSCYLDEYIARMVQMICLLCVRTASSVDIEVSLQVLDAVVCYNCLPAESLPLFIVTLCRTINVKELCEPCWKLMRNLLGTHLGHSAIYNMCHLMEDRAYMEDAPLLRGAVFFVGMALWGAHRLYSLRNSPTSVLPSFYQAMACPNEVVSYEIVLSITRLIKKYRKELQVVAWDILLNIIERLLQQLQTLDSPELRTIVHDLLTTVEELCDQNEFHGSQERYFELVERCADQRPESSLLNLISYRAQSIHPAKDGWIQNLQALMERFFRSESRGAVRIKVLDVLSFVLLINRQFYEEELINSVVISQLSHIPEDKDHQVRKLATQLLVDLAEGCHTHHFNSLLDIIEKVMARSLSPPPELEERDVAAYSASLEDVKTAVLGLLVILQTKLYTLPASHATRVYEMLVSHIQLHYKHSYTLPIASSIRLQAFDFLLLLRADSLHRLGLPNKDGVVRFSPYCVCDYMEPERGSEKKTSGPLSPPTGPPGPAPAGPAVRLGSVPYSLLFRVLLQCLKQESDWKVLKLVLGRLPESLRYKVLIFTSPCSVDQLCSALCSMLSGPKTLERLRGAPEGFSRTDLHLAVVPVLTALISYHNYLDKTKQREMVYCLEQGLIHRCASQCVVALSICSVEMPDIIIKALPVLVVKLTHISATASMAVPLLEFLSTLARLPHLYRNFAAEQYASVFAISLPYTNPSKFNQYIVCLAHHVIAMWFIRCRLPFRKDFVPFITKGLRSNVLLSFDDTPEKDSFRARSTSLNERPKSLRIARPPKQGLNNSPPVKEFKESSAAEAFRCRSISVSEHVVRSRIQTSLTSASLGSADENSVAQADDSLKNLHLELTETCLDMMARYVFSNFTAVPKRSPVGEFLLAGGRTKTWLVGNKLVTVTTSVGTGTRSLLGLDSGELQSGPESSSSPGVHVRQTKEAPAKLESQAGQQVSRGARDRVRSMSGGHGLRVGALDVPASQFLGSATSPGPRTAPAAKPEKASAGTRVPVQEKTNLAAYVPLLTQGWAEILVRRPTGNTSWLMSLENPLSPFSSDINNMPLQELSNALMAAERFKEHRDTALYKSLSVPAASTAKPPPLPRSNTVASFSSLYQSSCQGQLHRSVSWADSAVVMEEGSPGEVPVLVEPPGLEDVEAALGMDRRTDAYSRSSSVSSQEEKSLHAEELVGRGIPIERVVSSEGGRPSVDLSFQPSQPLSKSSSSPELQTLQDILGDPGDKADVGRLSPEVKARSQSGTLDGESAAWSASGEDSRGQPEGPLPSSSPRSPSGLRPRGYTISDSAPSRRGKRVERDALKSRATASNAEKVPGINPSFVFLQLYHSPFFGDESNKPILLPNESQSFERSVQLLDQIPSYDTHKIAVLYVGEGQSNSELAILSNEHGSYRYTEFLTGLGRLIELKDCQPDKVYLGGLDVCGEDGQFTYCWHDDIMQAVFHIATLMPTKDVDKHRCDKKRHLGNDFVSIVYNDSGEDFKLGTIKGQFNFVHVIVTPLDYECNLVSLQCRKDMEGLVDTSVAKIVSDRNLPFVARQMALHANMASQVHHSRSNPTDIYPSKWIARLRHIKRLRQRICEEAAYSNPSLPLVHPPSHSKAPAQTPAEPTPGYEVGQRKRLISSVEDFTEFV
# Chain of UniProt P0CG48 (P0CG48 whole entry, looked up): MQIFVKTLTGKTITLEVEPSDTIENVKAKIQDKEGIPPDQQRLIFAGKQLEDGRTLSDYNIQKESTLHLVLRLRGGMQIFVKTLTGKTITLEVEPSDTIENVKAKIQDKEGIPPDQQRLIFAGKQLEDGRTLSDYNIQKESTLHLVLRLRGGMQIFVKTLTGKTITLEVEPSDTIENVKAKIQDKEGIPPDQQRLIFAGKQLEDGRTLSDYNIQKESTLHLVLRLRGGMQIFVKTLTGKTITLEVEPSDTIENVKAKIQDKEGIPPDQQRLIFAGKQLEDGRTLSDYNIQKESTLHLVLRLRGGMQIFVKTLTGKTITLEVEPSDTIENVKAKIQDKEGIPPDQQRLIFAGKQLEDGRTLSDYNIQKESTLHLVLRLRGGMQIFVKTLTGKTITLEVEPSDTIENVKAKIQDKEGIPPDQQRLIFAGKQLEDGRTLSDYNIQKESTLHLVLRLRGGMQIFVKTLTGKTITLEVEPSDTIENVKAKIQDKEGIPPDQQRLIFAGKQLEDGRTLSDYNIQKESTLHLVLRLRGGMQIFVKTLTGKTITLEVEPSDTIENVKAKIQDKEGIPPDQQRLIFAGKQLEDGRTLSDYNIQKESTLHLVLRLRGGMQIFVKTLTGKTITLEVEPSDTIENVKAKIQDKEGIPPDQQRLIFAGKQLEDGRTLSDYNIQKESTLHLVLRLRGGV
# Chain of UniProt Q6PID6 (Q6PID6 whole entry, looked up): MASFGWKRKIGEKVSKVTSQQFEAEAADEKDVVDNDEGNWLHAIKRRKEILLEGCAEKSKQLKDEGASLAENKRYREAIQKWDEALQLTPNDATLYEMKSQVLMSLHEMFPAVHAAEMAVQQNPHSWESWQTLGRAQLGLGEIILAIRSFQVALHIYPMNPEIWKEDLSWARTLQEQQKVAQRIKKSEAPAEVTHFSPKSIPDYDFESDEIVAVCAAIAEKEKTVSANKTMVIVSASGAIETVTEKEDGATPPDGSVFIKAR
# Chain of UniProt P54578 (P54578 whole entry, looked up): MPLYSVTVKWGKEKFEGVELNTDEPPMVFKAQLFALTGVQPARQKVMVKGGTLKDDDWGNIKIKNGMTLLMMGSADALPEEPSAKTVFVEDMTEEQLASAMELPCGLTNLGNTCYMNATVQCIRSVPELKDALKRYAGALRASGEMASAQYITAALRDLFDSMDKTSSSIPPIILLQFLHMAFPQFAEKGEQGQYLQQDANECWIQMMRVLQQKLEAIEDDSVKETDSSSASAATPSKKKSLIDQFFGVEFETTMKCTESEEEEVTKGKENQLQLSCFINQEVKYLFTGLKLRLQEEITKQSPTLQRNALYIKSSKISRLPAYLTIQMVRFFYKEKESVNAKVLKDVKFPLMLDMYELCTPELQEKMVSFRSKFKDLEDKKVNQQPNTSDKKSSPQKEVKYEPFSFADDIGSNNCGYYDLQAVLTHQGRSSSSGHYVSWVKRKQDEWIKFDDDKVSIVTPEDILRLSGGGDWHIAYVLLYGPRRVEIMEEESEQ
# Chain of UniProt Q7Z6J8 (Q7Z6J8 whole entry, looked up): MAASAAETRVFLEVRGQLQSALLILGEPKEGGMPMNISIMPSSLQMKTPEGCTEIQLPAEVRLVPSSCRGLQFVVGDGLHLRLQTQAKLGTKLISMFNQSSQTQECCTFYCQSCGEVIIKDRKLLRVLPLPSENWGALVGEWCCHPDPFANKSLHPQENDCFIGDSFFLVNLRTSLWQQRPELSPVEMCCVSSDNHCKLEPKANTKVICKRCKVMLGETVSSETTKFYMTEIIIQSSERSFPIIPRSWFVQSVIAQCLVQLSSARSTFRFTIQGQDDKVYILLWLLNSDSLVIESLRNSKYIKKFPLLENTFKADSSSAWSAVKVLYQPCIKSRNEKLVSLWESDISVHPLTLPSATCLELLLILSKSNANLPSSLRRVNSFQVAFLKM
# Chain of UniProt Q629K1 (Q629K1 whole entry, looked up): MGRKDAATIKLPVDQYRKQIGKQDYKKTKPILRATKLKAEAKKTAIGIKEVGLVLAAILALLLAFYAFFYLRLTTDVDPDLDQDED
Target,log2 fold change [1],log2 fold change [2],log2 fold change [3],log2 fold change [4],log2 fold change [5],log2 fold change [6],log2 fold change [7],log2 fold change [8],log2 fold change [9],log2 fold change [10],log2 fold change [11],log2 fold change [12],log2 fold change [13],log2 fold change [14],log2 fold change [15],log2 fold change [16],log2 fold change [17],log2 fold change [18],log2 fold change [19],log2 fold change [20]
VPS16 (UniProt Q9H269),0.035,-0.105,-0.09,0.08,0.023,-0.163,0.033,0.092,0.085,-0.239,0.041,0.178,-0.038,-0.071,-0.14,-0.022,-0.039,0.04,-0.078,0.083
VPS53 isoform 4 (UniProt Q5VIR6),0.087,-0.095,-0.004,0.006,-0.033,0,0.061,0.059,0.036,-0.113,-0.04,0.036,-0.1,-0.148,-0.087,0.037,-0.035,-0.027,-0.061,0.003
UBC (UniProt P0CG48),-0.003,0.208,0.05,0.064,0.075,0.014,0.009,-0.009,0.035,0.091,0.055,-0.156,0.116,0.013,0.02,-0.025,0.003,0.07,-0.051,0.005
TNFRSF8 (UniProt P28908),0.051,0.15,0.009,-0.073,0.027,0.012,-0.05,-0.063,-0.011,0.029,0.01,-0.089,0.074,-0.049,0.032,0.043,0.014,0.032,0.042,0.069
WARS2 (UniProt Q9UGM6),-0.062,0.09,0.065,0.027,0.079,0.006,-0.001,0.04,0.017,-0.085,-0.183,0.016,-0.086,-0.008,-0.147,0.047,0.022,-0.056,-0.046,-0.569 (active)
XPOT (UniProt O43592),0.009,-0.123,0.024,-0.001,0.005,-0.177,0.15,0.068,-0.011,-0.12,-0.014,0.013,-0.083,-0.012,-0.13,0.083,-0.075,0.066,-0.173,0.077
USP14 (UniProt P54578),0.006,-0.023,0.082,-0.037,0.067,-0.078,-0.002,0.076,0.002,0.017,-0.03,0.012,-0.006,-0.026,-0.087,0.015,-0.001,-0.065,-0.067,0.029
TTC4 (UniProt O95801),0.046,-0.001,0.017,0.029,0.032,-0.025,0.061,0.134,-0.028,0.108,0.036,0.116,-0.034,-0.094,-0.137,0.003,0.019,0,-0.077,0.061
UTP4 (UniProt Q969X6),-0.013,0.019,0.055,0.004,0.022,0.004,0.006,-0.056,0.012,0.066,-0.04,-0.013,0.021,0.035,0.039,0.143,-0.042,-0.014,0.058,-0.025
TSC2 (UniProt P49815),-0.09,0.065,-0.139,0.218,,-0.091,-0.172,,0.09,0.012,-0.024,0.109,,,,,0.066,0.047,0.019,-0.048
UCHL5 isoform 3 (UniProt Q9Y5K5),0.039,-0.458,0.058,-0.05,,,0.219,,-0.067,0.02,0.151,,-0.104,0.076,,-0.08,-0.052,-0.064,-0.085,0.049
TRIQK (UniProt Q629K1),0.003,0.024,0.072,0.017,0.073,,-0.003,-0.006,0.008,0.182,-0.059,,,,0.007,,-0.007,-0.03,,-0.002
TOM1 (UniProt O60784),-0.04,-0.054,-0.05,,,-0.018,0.044,,0.052,,-0.288,-0.105,,,,,,,,-0.222
UBE3B (UniProt Q7Z3V4),0.106,-0.133,0.254,-0.108,0.141,,-0.109,0.021,-0.055,0.178,-0.134,,0.072,0.03,-0.028,0.116,-0.062,0.103,-0.112,
VPS50 (UniProt Q96JG6),0.012,-0.118,0.044,0.049,-0.017,-0.066,0.01,0.086,-0.032,-0.023,0.017,0.088,-0.074,-0.077,-0.257 (active),0.038,-0.019,-0.035,-0.066,0.045
TMEM164 (UniProt Q5U3C3),0,-0.036,0.139,0.05,0.601 (active),-0.204,0.031,0.027,0.091,,-0.097,-0.155,0.023,-0.021,0.048,0.037,0.002,,0.059,-0.067
TTC33 (UniProt Q6PID6),0.056,-0.399,-0.113,0.146,0.002,-0.192,,-0.06,-0.15,-0.095,0.049,0.181,,,0.043,,-0.084,-0.069,-0.03,0.113
UBE3D (UniProt Q7Z6J8),0.002,0.053,0.128,-0.067,0.016,-0.147,0.076,-0.052,-0.01,-0.024,-0.036,-0.047,0.043,-0.001,-0.071,0.037,0.003,0.013,-0.049,0.009
